According to PubChem BioAssay (NCI):
Compounds without any hit were thinned out: in the full panel of roughly 83,000, 20% have a hit.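 Percent growth is the endpoint: 0 to 100 indicates growth inhibition (40 means 60% inhibition), 0 means no net growth, and negative values indicate cell death.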 Active and inactive are the calls of the source. Rule for the calls: active = growth percent below 10; inactive = the rest.

What was measured:
Experiment in all cases: NCI-60 one-dose screen, 48 h (100 = growth as untreated, 0 = no growth, -100 = all killed)
NCI-H23 lung = system: NCI-H23 lung
NCI-H226 lung = system: NCI-H226 lung
NCI-H322M lung = details: 10 µM unless noted
HOP-62 NSCLC = system: HOP-62 NSCLC
NCI-H460 lung = system: NCI-H460 lung
HOP-92 NSCLC = system: HOP-92 NSCLC
NCI-H522 lung = system: NCI-H522 lung
A549/ATCC NSCLC = system: A549/ATCC NSCLC
786-0 renal = system: 786-0 renal
COLO 205 colon = system: COLO 205 colon
DU-145 prostate = system: DU-145 prostate
K-562 leukemia = system: K-562 leukemia
MALME-3M melanoma = system: MALME-3M melanoma
MDA-MB-231 breast = system: MDA-MB-231 breast
RXF 393 renal = system: RXF 393 renal
SF-268 CNS = system: SF-268 CNS
SF-295 CNS = system: SF-295 CNS
SF-539 CNS = system: SF-539 CNS
UACC-257 melanoma = system: UACC-257 melanoma
M14 melanoma = system: M14 melanoma

Measured: growth

COc1cc(-c2nn(-c3cccc(NC(=O)CCN4CCN(C)CC4)c3)cc2-c2ccncc2)ccc1Cl
inactive: NCI-H23 lung; 10 µM unless noted 42.5% | NCI-H226 lung; 10 µM unless noted 67.7% | NCI-H322M lung 37.5% | HOP-62 NSCLC; 10 µM unless noted 24.6% | NCI-H460 lung; 10 µM unless noted 14.9% | HOP-92 NSCLC; 10 µM unless noted 22.7% | A549/ATCC NSCLC; 10 µM unless noted 30.7% | 786-0 renal; 10 µM unless noted 12.2% | MALME-3M melanoma; 10 µM unless noted 38% | MDA-MB-231 breast; 10 µM unless noted 39.9% | RXF 393 renal; 10 µM unless noted 18.6% | SF-268 CNS; 10 µM unless noted 31.5% | UACC-257 melanoma; 10 µM unless noted 39.3%
active: NCI-H522 lung; 10 µM unless noted -6.1% | COLO 205 colon; 10 µM unless noted -31.6% | DU-145 prostate; 10 µM unless noted 3.19% | K-562 leukemia; 10 µM unless noted -10.4% | SF-295 CNS; 10 µM unless noted -6.03% | SF-539 CNS; 10 µM unless noted -19.6% | M14 melanoma; 10 µM unless noted -41.6%

CCCCCCCCN(CCCCCCCC)CC(O)c1cc(Cl)ccc1OC (centres undefined)
inactive: NCI-H23 lung; 10 µM unless noted 56% | NCI-H226 lung; 10 µM unless noted 62% | NCI-H322M lung 94.7% | HOP-62 NSCLC; 10 µM unless noted 80.8% | NCI-H460 lung; 10 µM unless noted 62.6% | HOP-92 NSCLC; 10 µM unless noted 66% | NCI-H522 lung; 10 µM unless noted 68% | A549/ATCC NSCLC; 10 µM unless noted 83.9% | 786-0 renal; 10 µM unless noted 72.7% | COLO 205 colon; 10 µM unless noted 55.5% | DU-145 prostate; 10 µM unless noted 81.8% | K-562 leukemia; 10 µM unless noted 50.1% | MALME-3M melanoma; 10 µM unless noted 99.5% | MDA-MB-231 breast; 10 µM unless noted 51.6% | RXF 393 renal; 10 µM unless noted 51.9% | SF-268 CNS; 10 µM unless noted 84.4% | SF-295 CNS; 10 µM unless noted 76.9% | SF-539 CNS; 10 µM unless noted 77.8% | UACC-257 melanoma; 10 µM unless noted 90.4% | M14 melanoma; 10 µM unless noted 84.9%

CCN(Cc1ccccc1)c1ccc(/C=C2\COc3ccccc3C2=O)cc1
inactive: NCI-H23 lung; 10 µM 97.2% | NCI-H23 lung; 100 µM 37.1% | NCI-H226 lung; 10 µM 95.4% | NCI-H226 lung; 100 µM 50.9% | NCI-H322M lung 75.9% [100 µM] | HOP-62 NSCLC; 10 µM 89.6% | HOP-62 NSCLC; 100 µM 56.8% | NCI-H460 lung; 10 µM 100% | NCI-H460 lung; 100 µM 45.8% | HOP-92 NSCLC; 10 µM 85.9% | HOP-92 NSCLC; 100 µM 23% | NCI-H522 lung; 10 µM 88.5% | A549/ATCC NSCLC; 10 µM 99.4% | A549/ATCC NSCLC; 100 µM 47% | 786-0 renal; 10 µM 86.9% | 786-0 renal; 100 µM 54.5% | COLO 205 colon; 10 µM 106% | COLO 205 colon; 100 µM 38.9% | DU-145 prostate; 10 µM 101% | DU-145 prostate; 100 µM 47.8% | K-562 leukemia; 10 µM 78.4% | MALME-3M melanoma; 10 µM 99.1% | MALME-3M melanoma; 100 µM 54.5% | MDA-MB-231 breast; 10 µM 101% | MDA-MB-231 breast; 100 µM 43% | RXF 393 renal; 10 µM 109% | RXF 393 renal; 100 µM 37.3% | SF-268 CNS; 10 µM 101% | SF-268 CNS; 100 µM 54.7% | SF-295 CNS; 10 µM 94.4% | SF-295 CNS; 100 µM 54.4% | SF-539 CNS; 10 µM 97.3% | SF-539 CNS; 100 µM 61.1% | UACC-257 melanoma; 10 µM 92.6% | UACC-257 melanoma; 100 µM 42.8% | M14 melanoma; 10 µM 97.4% | M14 melanoma; 100 µM 28.9%
active: NCI-H522 lung; 100 µM 2.07% | K-562 leukemia; 100 µM 6.4%

N#C/C(=C\c1ccc(Br)cc1)n1nnc2c(F)cccc21
inactive: NCI-H23 lung; 10 µM unless noted 10.3% | NCI-H226 lung; 10 µM unless noted 25.5% | HOP-62 NSCLC; 10 µM unless noted 53.8% | HOP-92 NSCLC; 10 µM unless noted 19.2% | A549/ATCC NSCLC; 10 µM unless noted 14.8% | K-562 leukemia; 10 µM unless noted 12% | SF-268 CNS; 10 µM unless noted 20.3% | SF-295 CNS; 10 µM unless noted 24.7%
active: NCI-H322M lung 0.929% | NCI-H460 lung; 10 µM unless noted -33.7% | NCI-H522 lung; 10 µM unless noted -52.1% | 786-0 renal; 10 µM unless noted -13.5% | COLO 205 colon; 10 µM unless noted -15.9% | DU-145 prostate; 10 µM unless noted 5.36% | MALME-3M melanoma; 10 µM unless noted -2.35% | MDA-MB-231 breast; 10 µM unless noted -10.6% | RXF 393 renal; 10 µM unless noted -57.9% | SF-539 CNS; 10 µM unless noted -7.82% | UACC-257 melanoma; 10 µM unless noted -10.7% | M14 melanoma; 10 µM unless noted 2.49%

Cc1n(Cc2ccc3ccccc3c2)c(Cl)c(Cl)[n+]1Cc1ccc2ccccc2c1
active: HOP-92 NSCLC; 10 µM unless noted -11.3% | COLO 205 colon; 10 µM unless noted -46.6% | K-562 leukemia; 10 µM unless noted 9.4% | MALME-3M melanoma; 10 µM unless noted -0.456% | UACC-257 melanoma; 10 µM unless noted -13.6%
inactive: NCI-H23 lung; 10 µM unless noted 25.6% | NCI-H226 lung; 10 µM unless noted 47.1% | NCI-H322M lung 76.2% | HOP-62 NSCLC; 10 µM unless noted 59.6% | NCI-H460 lung; 10 µM unless noted 33.5% | NCI-H522 lung; 10 µM unless noted 16.9% | A549/ATCC NSCLC; 10 µM unless noted 81.4% | 786-0 renal; 10 µM unless noted 50.2% | DU-145 prostate; 10 µM unless noted 48.3% | MDA-MB-231 breast; 10 µM unless noted 10.6% | RXF 393 renal; 10 µM unless noted 43.3% | SF-268 CNS; 10 µM unless noted 34.9% | SF-295 CNS; 10 µM unless noted 67.8% | SF-539 CNS; 10 µM unless noted 54.4% | M14 melanoma; 10 µM unless noted 10.9%

CC[C@H](C)[C@H](NC(=O)[C@@H](N)CCC(N)=O)C(=O)N[C@@H](Cc1ccc(O)cc1)C(=O)N[C@@H](CCCCN)C(=O)N[C@@H](CCCCN)C(=O)N[C@@H](Cc1ccc(O)cc1)C(=O)N[C@@H](CCCNC(=N)N)C(=O)N[C@H](C(=O)N[C@@H](Cc1c[nH]c2ccccc12)C(=O)N[C@@H](Cc1ccc(O)cc1)C(=O)N[C@@H](CCCNC(=N)N)C(=O)N[C@@H](CCCCN)C(=O)N[C@@H](C)C(=O)N[C@@H](Cc1c[nH]c2ccccc12)C(=O)N[C@@H](CCCCN)C(=O)N[C@H](C(=O)N[C@@H](CC(C)C)C(=O)NCC(=O)N[C@@H](CCCCN)C(=O)N[C@H](C(N)=O)C(C)C)C(C)C)[C@@H](C)O
inactive: NCI-H226 lung; 10 µM unless noted 53.4% | NCI-H322M lung 23% | HOP-62 NSCLC; 10 µM unless noted 13.3% | NCI-H522 lung; 10 µM unless noted 59.4% | A549/ATCC NSCLC; 10 µM unless noted 38.7% | RXF 393 renal; 10 µM unless noted 11.4% | SF-295 CNS; 10 µM unless noted 34.6% | UACC-257 melanoma; 10 µM unless noted 66.2%
active: NCI-H23 lung; 10 µM unless noted -15.1% | NCI-H460 lung; 10 µM unless noted -4.21% | HOP-92 NSCLC; 10 µM unless noted -21.2% | 786-0 renal; 10 µM unless noted -57.9% | COLO 205 colon; 10 µM unless noted 0.119% | DU-145 prostate; 10 µM unless noted 6.03% | K-562 leukemia; 10 µM unless noted 5.04% | MALME-3M melanoma; 10 µM unless noted -30.6% | MDA-MB-231 breast; 10 µM unless noted -29.7% | SF-268 CNS; 10 µM unless noted -29.8% | SF-539 CNS; 10 µM unless noted -40.7% | M14 melanoma; 10 µM unless noted -11.8%
